From ChEMBL document CHEMBL1961873, “Compounds: GSK PKIS; Assays: Nanosyn kinase panel” (2012)

Key:
[1] = target: T1, Inhibitor of nuclear factor kappa-B kinase subunit epsilon (Homo sapiens) (UniProt Q14164); settings: at 1 µM;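 note: reported values are averaged percent inhibition figures against human IKKε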
T1 sequence (whole entry): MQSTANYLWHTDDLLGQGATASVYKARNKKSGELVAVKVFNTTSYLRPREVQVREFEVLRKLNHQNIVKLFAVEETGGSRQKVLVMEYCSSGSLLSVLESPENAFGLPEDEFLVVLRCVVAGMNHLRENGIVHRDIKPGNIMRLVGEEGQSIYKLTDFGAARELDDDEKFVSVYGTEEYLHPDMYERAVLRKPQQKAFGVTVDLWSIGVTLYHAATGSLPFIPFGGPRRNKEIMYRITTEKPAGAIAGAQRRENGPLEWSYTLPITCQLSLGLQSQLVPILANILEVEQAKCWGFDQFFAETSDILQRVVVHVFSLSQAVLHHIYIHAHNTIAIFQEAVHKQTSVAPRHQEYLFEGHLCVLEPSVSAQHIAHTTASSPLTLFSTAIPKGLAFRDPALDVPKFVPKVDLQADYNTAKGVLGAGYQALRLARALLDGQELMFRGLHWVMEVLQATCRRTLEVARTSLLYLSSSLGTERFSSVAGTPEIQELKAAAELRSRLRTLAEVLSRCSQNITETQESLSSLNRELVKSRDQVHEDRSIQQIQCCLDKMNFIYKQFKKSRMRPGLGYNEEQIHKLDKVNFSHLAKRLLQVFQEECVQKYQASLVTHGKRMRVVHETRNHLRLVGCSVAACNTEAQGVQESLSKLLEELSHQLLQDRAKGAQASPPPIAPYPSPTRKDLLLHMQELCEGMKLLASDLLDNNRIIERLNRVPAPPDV

[2] = target: T2, Serine/threonine-protein kinase Nek1 (Homo sapiens) (UniProt Q96PY6); settings: at 0.1 µM
T2 sequence (whole entry): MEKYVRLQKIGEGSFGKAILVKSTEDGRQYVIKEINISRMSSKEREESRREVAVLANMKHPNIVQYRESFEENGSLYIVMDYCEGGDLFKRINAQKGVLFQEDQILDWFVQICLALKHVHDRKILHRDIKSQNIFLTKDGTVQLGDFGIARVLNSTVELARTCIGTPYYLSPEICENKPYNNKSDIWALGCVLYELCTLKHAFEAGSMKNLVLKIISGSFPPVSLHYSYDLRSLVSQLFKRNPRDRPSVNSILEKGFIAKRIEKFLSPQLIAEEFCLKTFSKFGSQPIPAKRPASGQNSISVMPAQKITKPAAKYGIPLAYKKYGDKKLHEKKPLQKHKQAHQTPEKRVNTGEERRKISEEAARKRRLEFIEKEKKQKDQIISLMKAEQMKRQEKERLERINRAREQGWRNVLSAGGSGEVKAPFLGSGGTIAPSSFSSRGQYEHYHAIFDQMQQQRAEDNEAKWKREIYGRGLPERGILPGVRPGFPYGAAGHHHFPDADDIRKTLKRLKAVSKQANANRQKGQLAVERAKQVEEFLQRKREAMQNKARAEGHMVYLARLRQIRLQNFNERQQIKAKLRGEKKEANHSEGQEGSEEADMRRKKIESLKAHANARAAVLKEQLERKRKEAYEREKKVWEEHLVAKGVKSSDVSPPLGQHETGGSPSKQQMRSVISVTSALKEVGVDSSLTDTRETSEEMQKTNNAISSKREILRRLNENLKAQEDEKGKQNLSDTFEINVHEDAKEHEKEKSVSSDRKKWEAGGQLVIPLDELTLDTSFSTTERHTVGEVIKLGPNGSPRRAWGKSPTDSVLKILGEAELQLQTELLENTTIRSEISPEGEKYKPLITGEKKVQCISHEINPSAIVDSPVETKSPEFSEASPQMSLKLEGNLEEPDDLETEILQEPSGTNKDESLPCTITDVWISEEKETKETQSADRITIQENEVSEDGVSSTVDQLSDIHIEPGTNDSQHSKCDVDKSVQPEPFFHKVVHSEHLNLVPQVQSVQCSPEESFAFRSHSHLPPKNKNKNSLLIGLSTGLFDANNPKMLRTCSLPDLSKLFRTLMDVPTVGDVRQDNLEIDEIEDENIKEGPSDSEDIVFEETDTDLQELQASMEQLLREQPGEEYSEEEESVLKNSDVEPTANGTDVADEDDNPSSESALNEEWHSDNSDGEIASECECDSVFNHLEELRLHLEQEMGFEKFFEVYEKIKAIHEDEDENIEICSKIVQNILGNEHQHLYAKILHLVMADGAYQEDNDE

[3] = target: T2, Serine/threonine-protein kinase Nek1 (Homo sapiens); settings: at 1 µM
[4] = target: T3, Serine/threonine-protein kinase Nek2 (Homo sapiens) (UniProt P51955); settings: at 0.1 µM
T3 sequence (whole entry): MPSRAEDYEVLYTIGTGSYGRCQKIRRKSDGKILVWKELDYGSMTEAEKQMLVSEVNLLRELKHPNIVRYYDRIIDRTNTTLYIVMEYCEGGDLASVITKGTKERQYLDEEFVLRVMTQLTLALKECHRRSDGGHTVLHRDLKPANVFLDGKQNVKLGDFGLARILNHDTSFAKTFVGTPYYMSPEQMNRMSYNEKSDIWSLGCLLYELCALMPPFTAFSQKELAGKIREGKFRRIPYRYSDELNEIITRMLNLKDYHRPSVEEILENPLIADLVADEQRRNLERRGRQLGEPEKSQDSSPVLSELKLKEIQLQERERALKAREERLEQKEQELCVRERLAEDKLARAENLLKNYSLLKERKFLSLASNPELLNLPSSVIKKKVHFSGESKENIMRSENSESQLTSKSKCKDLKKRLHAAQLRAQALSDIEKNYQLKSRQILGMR

[5] = target: T3, Serine/threonine-protein kinase Nek2 (Homo sapiens); settings: at 1 µM
[6] = target: Serine/threonine-protein kinase Nek6 (Homo sapiens) (UniProt Q9HC98); settings: at 0.1 µM
[7] = target: Serine/threonine-protein kinase Nek6 (Homo sapiens) (UniProt Q9HC98); settings: at 1 µM
[8] = target: Serine/threonine-protein kinase Nek7 (Homo sapiens) (UniProt Q8TDX7); settings: at 0.1 µM
[9] = target: Serine/threonine-protein kinase Nek7 (Homo sapiens) (UniProt Q8TDX7); settings: at 1 µM
[10] = target: T4, Serine/threonine-protein kinase Nek9 (Homo sapiens) (UniProt Q8TD19); settings: at 0.1 µM
T4 sequence (whole entry): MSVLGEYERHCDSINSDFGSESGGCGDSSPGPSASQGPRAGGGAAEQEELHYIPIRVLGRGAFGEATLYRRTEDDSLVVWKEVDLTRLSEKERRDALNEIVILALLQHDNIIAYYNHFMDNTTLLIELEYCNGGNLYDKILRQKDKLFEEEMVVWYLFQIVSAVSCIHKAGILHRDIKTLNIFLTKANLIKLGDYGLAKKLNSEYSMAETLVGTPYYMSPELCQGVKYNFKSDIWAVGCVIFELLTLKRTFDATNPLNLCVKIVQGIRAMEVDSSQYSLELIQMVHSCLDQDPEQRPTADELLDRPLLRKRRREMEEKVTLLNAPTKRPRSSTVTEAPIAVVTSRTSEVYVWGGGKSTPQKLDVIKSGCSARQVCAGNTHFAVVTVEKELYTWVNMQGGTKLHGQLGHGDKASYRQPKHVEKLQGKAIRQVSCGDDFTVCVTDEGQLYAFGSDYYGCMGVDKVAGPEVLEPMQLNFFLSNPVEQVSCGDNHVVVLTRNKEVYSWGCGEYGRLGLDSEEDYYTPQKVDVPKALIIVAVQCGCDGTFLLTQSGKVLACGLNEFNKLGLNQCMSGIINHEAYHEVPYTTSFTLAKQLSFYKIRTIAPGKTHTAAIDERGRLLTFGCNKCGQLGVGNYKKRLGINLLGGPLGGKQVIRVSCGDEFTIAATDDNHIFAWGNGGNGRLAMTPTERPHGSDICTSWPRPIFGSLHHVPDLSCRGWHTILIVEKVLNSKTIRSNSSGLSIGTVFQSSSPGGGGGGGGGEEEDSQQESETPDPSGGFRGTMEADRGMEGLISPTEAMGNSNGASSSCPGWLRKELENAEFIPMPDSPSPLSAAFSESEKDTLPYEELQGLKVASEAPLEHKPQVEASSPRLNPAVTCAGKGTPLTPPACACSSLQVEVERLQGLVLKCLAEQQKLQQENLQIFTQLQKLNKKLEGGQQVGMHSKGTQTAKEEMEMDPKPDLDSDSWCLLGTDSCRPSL

[11] = target: T4, Serine/threonine-protein kinase Nek9 (Homo sapiens); settings: at 1 µM
[12] = target: Serine/threonine-protein kinase PLK1 (Homo sapiens) (UniProt P53350); settings: at 0.1 µM
[13] = target: Serine/threonine-protein kinase PLK1 (Homo sapiens) (UniProt P53350); settings: at 1 µM
[14] = target: T5, Dual specificity protein kinase TTK (Homo sapiens) (UniProt P33981); settings: at 0.1 µM
T5 sequence (whole entry): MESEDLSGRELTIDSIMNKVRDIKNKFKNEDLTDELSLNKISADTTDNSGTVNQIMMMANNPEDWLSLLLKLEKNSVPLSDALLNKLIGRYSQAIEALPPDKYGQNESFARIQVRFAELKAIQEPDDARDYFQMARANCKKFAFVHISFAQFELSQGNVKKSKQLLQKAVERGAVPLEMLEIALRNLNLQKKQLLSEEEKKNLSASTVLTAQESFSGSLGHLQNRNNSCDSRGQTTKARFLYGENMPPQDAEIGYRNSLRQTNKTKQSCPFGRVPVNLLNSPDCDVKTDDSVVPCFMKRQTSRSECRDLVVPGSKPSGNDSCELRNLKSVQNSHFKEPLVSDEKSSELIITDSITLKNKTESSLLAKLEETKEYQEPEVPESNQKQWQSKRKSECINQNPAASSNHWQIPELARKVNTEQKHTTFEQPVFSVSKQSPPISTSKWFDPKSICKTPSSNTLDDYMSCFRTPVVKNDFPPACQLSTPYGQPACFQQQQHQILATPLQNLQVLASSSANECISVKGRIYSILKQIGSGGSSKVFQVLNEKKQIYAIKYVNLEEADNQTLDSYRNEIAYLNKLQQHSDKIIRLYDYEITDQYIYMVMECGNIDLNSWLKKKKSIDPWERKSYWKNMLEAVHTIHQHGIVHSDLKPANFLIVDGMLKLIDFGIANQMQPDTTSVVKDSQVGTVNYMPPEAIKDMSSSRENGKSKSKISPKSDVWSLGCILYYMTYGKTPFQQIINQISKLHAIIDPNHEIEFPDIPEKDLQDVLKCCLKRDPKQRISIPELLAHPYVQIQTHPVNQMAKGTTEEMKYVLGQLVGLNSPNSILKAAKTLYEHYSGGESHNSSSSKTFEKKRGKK

[15] = system: T6, Receptor-type tyrosine-protein kinase FLT3 (Homo sapiens), P36888 [D835Y]; settings: at 1 µM
T6 sequence (whole entry): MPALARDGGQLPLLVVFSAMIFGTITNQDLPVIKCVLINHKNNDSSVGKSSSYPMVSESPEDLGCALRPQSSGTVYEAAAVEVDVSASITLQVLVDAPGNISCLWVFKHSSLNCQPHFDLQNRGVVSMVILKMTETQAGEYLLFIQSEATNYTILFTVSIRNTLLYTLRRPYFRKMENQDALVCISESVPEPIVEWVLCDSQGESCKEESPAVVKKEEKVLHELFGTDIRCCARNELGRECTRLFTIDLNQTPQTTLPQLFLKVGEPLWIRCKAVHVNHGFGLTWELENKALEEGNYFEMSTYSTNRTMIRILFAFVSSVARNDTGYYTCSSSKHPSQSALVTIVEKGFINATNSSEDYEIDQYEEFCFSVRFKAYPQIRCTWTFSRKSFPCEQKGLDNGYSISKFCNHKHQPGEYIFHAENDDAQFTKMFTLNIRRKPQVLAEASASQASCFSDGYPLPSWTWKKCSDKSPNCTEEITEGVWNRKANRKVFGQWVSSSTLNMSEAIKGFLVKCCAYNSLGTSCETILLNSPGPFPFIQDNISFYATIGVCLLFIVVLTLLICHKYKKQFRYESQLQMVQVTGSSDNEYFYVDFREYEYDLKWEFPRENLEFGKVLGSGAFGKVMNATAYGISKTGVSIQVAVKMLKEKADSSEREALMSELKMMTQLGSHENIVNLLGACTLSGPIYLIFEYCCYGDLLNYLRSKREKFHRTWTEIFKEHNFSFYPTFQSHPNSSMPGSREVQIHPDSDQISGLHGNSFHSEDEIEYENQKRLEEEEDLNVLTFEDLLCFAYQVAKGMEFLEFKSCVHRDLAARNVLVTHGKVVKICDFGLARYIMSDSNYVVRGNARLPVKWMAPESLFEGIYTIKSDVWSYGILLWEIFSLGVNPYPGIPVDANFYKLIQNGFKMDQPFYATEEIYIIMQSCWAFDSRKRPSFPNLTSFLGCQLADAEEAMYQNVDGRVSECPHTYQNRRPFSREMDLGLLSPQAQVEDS

[16] = target: Vascular endothelial growth factor receptor 3 (Homo sapiens) (UniProt P35916); settings: at 0.1 µM
[17] = target: Vascular endothelial growth factor receptor 3 (Homo sapiens) (UniProt P35916); settings: at 1 µM
[18] = target: Macrophage colony-stimulating factor 1 receptor (Homo sapiens) (UniProt P07333); settings: at 0.1 µM
[19] = target: Macrophage colony-stimulating factor 1 receptor (Homo sapiens) (UniProt P07333); settings: at 1 µM
[20] = target: Tyrosine-protein kinase Fyn (Homo sapiens) (UniProt P06241); settings: at 0.1 µM
Sequence of Tyrosine-protein kinase Fyn (Homo sapiens) (P06241 2-537 limits assumed): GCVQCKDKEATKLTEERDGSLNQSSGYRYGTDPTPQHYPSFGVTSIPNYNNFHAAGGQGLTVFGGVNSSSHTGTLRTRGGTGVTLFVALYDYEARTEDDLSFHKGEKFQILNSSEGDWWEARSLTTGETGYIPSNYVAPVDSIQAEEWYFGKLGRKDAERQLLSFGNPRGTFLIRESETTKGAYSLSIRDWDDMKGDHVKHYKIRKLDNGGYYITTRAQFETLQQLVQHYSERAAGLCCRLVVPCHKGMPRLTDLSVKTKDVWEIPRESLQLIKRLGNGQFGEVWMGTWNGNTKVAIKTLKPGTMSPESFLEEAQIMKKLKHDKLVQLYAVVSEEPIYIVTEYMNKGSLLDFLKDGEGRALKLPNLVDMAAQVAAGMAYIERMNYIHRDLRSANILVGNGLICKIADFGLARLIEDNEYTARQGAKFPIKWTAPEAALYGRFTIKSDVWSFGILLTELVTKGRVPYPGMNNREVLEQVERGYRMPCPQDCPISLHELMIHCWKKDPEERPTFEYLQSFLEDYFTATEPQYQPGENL

Sequence of Serine/threonine-protein kinase Nek6 (Homo sapiens) (Q9HC98 whole entry): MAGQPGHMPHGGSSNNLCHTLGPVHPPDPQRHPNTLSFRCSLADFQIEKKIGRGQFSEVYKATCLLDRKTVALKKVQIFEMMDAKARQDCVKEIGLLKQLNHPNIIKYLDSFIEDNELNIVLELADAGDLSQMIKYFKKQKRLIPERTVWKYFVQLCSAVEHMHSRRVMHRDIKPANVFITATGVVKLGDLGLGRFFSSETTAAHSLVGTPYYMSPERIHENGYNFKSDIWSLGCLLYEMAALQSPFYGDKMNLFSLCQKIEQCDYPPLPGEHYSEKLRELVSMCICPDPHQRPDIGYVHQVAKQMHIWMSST
Sequence of Macrophage colony-stimulating factor 1 receptor (Homo sapiens) (P07333 whole entry): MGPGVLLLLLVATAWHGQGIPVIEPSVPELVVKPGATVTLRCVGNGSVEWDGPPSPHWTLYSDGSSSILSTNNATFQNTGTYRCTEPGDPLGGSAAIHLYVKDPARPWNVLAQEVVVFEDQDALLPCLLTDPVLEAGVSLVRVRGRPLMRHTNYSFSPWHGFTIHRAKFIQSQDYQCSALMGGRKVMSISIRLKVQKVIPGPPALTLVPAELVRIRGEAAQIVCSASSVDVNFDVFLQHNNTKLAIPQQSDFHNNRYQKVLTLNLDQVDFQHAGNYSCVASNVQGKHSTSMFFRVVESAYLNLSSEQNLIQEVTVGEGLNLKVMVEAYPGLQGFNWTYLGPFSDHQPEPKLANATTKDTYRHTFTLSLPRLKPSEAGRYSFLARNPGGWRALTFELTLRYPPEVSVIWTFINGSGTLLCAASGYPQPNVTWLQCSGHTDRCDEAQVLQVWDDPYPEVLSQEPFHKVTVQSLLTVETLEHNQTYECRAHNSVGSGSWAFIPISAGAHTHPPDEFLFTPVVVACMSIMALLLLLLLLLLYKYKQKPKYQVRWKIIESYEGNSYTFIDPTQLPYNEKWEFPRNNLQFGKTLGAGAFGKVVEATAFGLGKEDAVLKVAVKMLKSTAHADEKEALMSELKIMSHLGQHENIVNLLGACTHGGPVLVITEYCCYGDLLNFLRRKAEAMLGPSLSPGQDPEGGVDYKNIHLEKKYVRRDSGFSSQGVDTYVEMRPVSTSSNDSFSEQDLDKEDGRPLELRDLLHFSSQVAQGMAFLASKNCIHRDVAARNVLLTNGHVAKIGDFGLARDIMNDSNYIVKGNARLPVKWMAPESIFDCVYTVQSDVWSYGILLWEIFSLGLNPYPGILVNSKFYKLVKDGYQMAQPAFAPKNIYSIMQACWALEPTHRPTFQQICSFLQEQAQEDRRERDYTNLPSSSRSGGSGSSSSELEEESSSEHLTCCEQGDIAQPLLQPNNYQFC
Sequence of Serine/threonine-protein kinase PLK1 (Homo sapiens) (P53350 whole entry): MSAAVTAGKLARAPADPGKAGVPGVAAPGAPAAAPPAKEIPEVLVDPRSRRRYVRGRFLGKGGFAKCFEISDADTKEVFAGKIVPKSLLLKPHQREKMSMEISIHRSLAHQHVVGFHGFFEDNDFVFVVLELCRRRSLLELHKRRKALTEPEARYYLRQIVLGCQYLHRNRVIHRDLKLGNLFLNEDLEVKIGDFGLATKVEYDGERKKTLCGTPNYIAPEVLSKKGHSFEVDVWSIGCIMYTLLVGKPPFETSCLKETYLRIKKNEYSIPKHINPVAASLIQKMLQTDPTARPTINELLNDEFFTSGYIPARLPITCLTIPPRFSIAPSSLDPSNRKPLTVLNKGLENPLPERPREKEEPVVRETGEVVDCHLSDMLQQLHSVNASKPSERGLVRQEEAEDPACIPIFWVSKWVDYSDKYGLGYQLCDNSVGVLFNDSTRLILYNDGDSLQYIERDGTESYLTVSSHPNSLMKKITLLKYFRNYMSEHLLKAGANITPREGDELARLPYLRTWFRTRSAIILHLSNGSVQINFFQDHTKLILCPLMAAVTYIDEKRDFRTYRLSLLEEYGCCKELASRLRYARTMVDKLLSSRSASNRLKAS
Sequence of Serine/threonine-protein kinase Nek7 (Homo sapiens) (Q8TDX7 whole entry, looked up): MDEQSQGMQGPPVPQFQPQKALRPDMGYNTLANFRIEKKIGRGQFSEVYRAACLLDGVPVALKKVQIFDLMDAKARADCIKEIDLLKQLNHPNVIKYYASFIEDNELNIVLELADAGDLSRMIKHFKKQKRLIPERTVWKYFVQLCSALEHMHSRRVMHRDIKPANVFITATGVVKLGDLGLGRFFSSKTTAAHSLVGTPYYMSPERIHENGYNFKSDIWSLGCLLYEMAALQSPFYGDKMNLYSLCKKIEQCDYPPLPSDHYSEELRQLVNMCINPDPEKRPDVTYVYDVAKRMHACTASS
Sequence of Vascular endothelial growth factor receptor 3 (Homo sapiens) (P35916 whole entry): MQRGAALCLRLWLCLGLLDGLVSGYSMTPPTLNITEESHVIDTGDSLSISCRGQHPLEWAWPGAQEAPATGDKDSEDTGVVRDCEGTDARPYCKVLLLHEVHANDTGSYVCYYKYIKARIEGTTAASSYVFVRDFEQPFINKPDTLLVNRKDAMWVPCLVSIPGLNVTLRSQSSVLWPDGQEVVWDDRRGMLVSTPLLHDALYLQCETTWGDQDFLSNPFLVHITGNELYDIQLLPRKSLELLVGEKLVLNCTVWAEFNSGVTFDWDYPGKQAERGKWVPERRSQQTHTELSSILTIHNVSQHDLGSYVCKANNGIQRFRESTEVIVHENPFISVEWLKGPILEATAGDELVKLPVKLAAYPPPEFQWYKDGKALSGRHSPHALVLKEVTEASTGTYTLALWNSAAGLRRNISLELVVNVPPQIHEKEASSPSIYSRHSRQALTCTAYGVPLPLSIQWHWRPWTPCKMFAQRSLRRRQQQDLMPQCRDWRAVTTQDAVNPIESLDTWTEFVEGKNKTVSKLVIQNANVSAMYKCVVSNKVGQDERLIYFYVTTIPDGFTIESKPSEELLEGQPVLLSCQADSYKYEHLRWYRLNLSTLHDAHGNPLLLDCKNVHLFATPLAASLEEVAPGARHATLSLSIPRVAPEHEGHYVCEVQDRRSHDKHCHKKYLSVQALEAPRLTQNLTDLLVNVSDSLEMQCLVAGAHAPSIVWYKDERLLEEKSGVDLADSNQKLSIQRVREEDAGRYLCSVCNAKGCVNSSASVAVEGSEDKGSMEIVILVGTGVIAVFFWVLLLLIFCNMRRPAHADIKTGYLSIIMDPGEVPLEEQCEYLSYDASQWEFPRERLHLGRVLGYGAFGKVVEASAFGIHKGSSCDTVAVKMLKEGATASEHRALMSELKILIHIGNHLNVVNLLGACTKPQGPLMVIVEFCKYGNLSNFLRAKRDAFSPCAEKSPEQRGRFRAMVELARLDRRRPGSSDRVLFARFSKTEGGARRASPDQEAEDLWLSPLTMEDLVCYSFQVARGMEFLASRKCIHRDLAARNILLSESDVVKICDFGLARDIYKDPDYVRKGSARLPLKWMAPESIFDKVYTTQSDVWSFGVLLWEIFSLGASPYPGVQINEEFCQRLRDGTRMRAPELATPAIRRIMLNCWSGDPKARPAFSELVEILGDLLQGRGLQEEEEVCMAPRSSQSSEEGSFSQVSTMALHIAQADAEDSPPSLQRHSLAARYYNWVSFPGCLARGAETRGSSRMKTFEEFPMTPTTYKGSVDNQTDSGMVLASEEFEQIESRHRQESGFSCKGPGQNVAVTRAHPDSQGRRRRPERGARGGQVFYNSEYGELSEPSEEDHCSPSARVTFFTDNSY

Structure (SMILES) | inhibition [1] | inhibition [2] | inhibition [3] | inhibition [4] | inhibition [5] | inhibition [6] | inhibition [7] | inhibition [8] | inhibition [9] | inhibition [10] | inhibition [11] | inhibition [12] | inhibition [13] | inhibition [14] | inhibition [15] | inhibition [16] | inhibition [17] | inhibition [18] | inhibition [19] | inhibition [20]
CCS(=O)(=O)c1ccc(OC)c(Nc2ncc(-c3cccc(F)c3)o2)c1 | 8.87% | 4.05% | 5.27% | 6.14% | 7.08% | -1.8% | 1.24% | 4.07% | 0.27% | 7.49% | 16.1% | 7.8% | 9.98% | 10.5% | 60.3% | 36.4% | 86.8% | 33.7% | 66.7% | 30.1%
CCOc1ccc2c(-c3ccnc(Nc4cc(OC)cc(C(F)(F)F)c4)n3)cnn2n1 | 26.5% | 1.06% | 2.42% | 1.26% | 0.94% | -0.49% | 1.7% | 2.79% | 2.42% | 3.87% | 7.2% | 0.53% | 1.68% | -0.36% | 17% | 15.8% | 22.8% | 2.34% | 17.2% | 3.33%
CC1=C(C(=O)Nc2ccc3[nH]ncc3c2)C(c2ccc(F)cc2)N=C(c2ccc(C(F)(F)F)nc2)N1 (stereo not given) | 3.45% | 1.75% | 1.45% | 3.41% | 2.65% | 1.87% | -0.45% | 3.08% | 2.92% | 2.7% | -1.51% | 1.85% | 1.78% | 3.99% | 1.9% | 1.85% | 0.82% | 3.03% | 2.25% | 4.17%
